Bioassay records deposited in PubChem by several laboratories.
Rv3671c protease: Rv3671c serine protease inhibitors, primary screen, biochemical, fluorescence polarization, M. tuberculosis H37Rv | 320,000 tested, 0.048% active | inhibition, % at 5.96 µM | AID 2606, 2010; in the data active = inhibition above about 38%;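 note: extracellular domain of Rv3671c used as enzyme; 0% = enzyme with DMSO and 100% = no enzyme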
Target sequence (P9WHR9 whole entry, looked up, the tested form may be a part): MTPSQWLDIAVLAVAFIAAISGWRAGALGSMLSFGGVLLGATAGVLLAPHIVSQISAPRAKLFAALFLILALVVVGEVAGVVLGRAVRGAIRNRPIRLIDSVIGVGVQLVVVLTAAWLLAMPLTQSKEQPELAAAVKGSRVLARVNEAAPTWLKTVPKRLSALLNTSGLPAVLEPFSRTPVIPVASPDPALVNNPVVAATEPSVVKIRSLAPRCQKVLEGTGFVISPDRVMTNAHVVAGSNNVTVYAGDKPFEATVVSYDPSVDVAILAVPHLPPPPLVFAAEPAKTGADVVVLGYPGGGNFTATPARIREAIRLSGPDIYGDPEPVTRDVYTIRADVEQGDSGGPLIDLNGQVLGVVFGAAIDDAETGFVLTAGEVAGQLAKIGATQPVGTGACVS
UGM FP inh: M. tuberculosis UGM enzyme inhibitors, primary screen, biochemical, fluorescence polarization, single point; AID 504406, 2011; UDP-galactopyranose mutase (Mycobacterium tuberculosis (strain ATCC 25618 / H37Rv)), …; 320,000 tested, 0.06% active; purified UGM, fluorescence polarization probe displacement; inhibition, % at 10 µM; in the data active = inhibition above about 10%, passing the limit was not always enough
SSB-PriA inh: inhibitors of Klebsiella pneumoniae PriA binding to SSB C-terminal tail, primary screen, biochemical, AlphaScreen; AlphaScreen SSBct-PriA binding, biotinylated peptide; inhibition, % at 33 µM; AID 1272365, 2023; 430,000 tested, 0.6% active; in the data active = inhibition mostly above about 37%, no sharp cut-off; inactive = mostly below about 20%;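 note: plate controls were negative control peptide for no effect and reference peptide for full effect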
Mtb betalactam: beta-lactam sensitization of Mtb H37Rv, H37Rv; M. tuberculosis H37Rv growth with meropenem, percent inhibition; inhibition, % at 25 µM; 330,000 tested, 0.27% active; AID 434955, 2010;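 note: growth measured after seven days incubation then overnight dye step; 0% = bacteria only wells and 100% = bacteria with antibiotic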
GDH-TPI counter-1: GDH-TPI coupling enzyme inhibitors, primary screen, artefact control for M. tuberculosis FBA inhibitor project, biochemical, absorbance, full deck; inhibition, % at 4.8 µM; AID 588335, 2011; 360,000 tested, 1.2% active; GDH-TPI coupled enzyme counterscreen, NADH absorbance; in the data active = inhibition above about 30%;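 note: 0% = DMSO wells and 100% = wells lacking the enzyme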
Mtb FBA inh: Mtb FBA enzyme inhibitors, primary screen, biochemical, fluorescence, strain H37Rv. Fructose-bisphosphate aldolase (Mycobacterium tuberculosis (strain ATCC 25618 / H37Rv)), …. purified M. tuberculosis FBA, fluorescence read-out. inhibition, % at 1 µM. 360,000 tested, 2.3% active. AID 588726, 2011; in the data active = inhibition above about 27%;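 note: 0% = vehicle and 100% = reference inhibitor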
Mtb FBA inh conf: M. tuberculosis aldolase blockers, biochemical, fluorescence, strain H37Rv, confirmation | shares compounds with Mtb FBA inh | purified M. tuberculosis FBA, fluorescence read-out | inhibition, % at 1 µM | 5,600 tested, 78% active | AID 651616, 2012; in the data active = inhibition above about 27%;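 note: 0% = vehicle wells and 100% = reference inhibitor wells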
GDH-TPI counter-2: GDH-TPI coupling enzyme inhibitors, artefact control for M. tuberculosis FBA inhibitor project, biochemical, fluorescence, high throughput; shares compounds with Mtb FBA inh; GDH-TPI coupled enzyme counterscreen; inhibition, % at 1 µM; 5,600 tested, 81% active; AID 652141, 2013; in the data active = inhibition above about 10%
GDH-TPI dose: GDH-TPI coupling enzyme inhibitors, dose response, artefact control for M. tuberculosis FBA inhibitor project, biochemical, fluorescence, IC50; shares compounds with Mtb FBA inh; GDH-TPI coupled enzyme assay, artifact counterscreen; IC50, µM; 170 tested, 79% active; AID 652145, 2013
* = called active by the depositor; . = no result given; + = active, no number; ! = not active in a repeat. Only some compounds are listed: those with a hit (about 3.2% of all), similar ones and a draw of the others. Unless noted, the rule behind the calls is not given here.

SMILES | Rv3671c protease | UGM FP inh | SSB-PriA inh | Mtb betalactam | GDH-TPI counter-1 | Mtb FBA inh | Mtb FBA inh conf | GDH-TPI counter-2 | others
CCOC(=O)Oc1ccc2c(=O)c(Oc3cccc(C)c3)coc2c1 | 4 | -1 | -30 | 1 | 16 | 16 | . | .
CCc1cc(C(=O)O)c(NC(=O)/C=C/c2ccc(OC)c(OC)c2)s1 | 8 | 6 | -6 | 81 | 18 | -4 | . | .
CCOC(=O)Cc1c(C)c2ccc(N(CC)CC)cc2oc1=O | -8 | 2 | -8 | -2 | 9 | 93* | 58* | 51*
Clc1nc(Oc2ccccc2)nc(-c2cn(-c3ccccc3)c3ccccc23)n1 | 0 | 0 | -3 | -3 | 14 | 56* | 45* | 40*
Nc1cccc2cc(S(=O)(=O)O)ccc12 | . | . | 12 | . | 16 | 39* | 5 | 5
C/C(=N\N=C(/N)SC1CC(=O)N(c2ccc(Cl)cc2)C1=O)c1cccs1 (stereo not given) | -39 | -1 | . | 94 | 26 | -2 | . | .
CCc1nc2sc(C(C)=O)c(N)c2c2c1CCCC2 | -11 | -2 | -27 | 8 | 10 | 19 | . | .
CS(=O)(=O)N1CCCc2cc(N)ccc21 | . | . | -2 | . | . | . | . | .
COc1ccc(-c2cn3nc(SCC(=O)NC4CCCCC4)ccc3n2)cc1 | 0 | 4 | 7 | 2 | 10 | 28* | 74* | 41*
CCOc1ccccc1-c1cncc(NC)n1 | . | . | . | . | 17 | 74* | 66* | 47*
c1ccc(-n2ncc3c(N4CCCCC4)ncnc32)cc1 | 3 | 3 | -12 | 5 | 1 | 6 | . | .
COc1ccc(-c2ccc(SCC(=O)NC3CCCCC3)nn2)cc1 | 1 | -3 | 4 | 4 | -14 | -3 | . | .
COc1ccccc1OCC(=O)Nc1ccc2c(c1)CN(C(=O)C(C)C)CC2 | . | . | -6 | . | . | . | . | .
O=C1Nc2ccc(S(=O)(=O)NCc3ccccn3)c3cccc1c23 | . | . | -11 | . | 11 | 76* | 67* | 52*
COc1ccc(Nc2ncnc3ccccc23)cc1 | 4 | 4 | -10 | -7 | 0 | -5 | . | .
CC/C(=N/NC(=O)c1ccccc1)c1ccc(OCCN2CCOCC2)cc1 | 1 | -2 | . | 7 | 3 | 31* | 91* | 57*
Cc1cc2nccc(-c3ccc(Cl)cc3Cl)n2n1 | 11 | -2 | -3 | 7 | 0 | 1 | . | .
N#Cc1cc(-c2ccccc2)oc1/N=C/c1ccccc1O | 6 | 3 | . | 6 | 10 | 59* | 45* | 29*
O=C1c2ccccc2NC(c2ccc(-c3cccs3)o2)N1O (stereo not given) | -7 | 3 | -4 | -1 | 15 | 97* | 79* | 73*
COCCn1c(SCC(=O)N2CCCCC2)nc2c(c1=O)SCC2 | -4 | -1 | -13 | -14 | 13 | 41* | 18 | 6 | GDH-TPI dose=>10
Cc1ccc2nc(-c3ccc(-c4cccc(Cl)c4)cc3)c(NCc3ccccc3)n2c1 | 0 | 2 | 19 | -12 | 36* | 29* | 12 | 9 | GDH-TPI dose=1.5*
CNC(=O)COC(=O)/C=C/c1ccc(F)cc1 | -2 | -2 | -8 | 6 | -22 | 5 | . | .
COc1ccc(C=NOCC(=O)N=Nc2c(O)[nH]c3ccc(Br)cc23)cc1OC | . | . | -3 | . | . | . | . | .
Cc1cc(=O)oc2cc(OCC(=O)N3CCN(c4ccccc4)CC3)ccc12 | 3 | 1 | 3 | -2 | 13 | 13 | . | .
COc1ccc(CNc2ncnc3c2[nH]c2cc(OC)c(OC)cc23)cc1 | 16 | 1 | 32 | 96 | -9 | 46* | 106* | 92*
SMILES | Rv3671c protease | UGM FP inh | SSB-PriA inh | Mtb betalactam | GDH-TPI counter-1 | Mtb FBA inh | Mtb FBA inh conf | GDH-TPI counter-2 | others
CC12CCC(C(=O)Nc3cccc(C(F)(F)F)c3)(C(Br)C1=O)C2(C)C (stereo not given) | . | . | -28 | . | . | . | . | .
CSc1nccc(Oc2ccccc2Cl)n1 | -8 | 5 | -10 | 2 | -4 | 110* | 13 | 8 | GDH-TPI dose=>10
COC(=O)c1cc2c(=O)c3ccccc3oc2nc1C | . | 2 | 16 | 7 | -5 | 2 | . | .
CCOc1ncccc1C(=O)OCC(=O)Nc1ccc(-c2nc3ccc(C)cc3s2)cc1 | -7 | 1 | -9 | -4 | 14 | 34* | 33* | 23*
CCCCc1cc(=O)oc2cc(C)cc(OCC(=O)NC(Cc3ccc(Cl)cc3)C(=O)O)c12 (stereo not given) | -9 | 2 | -5 | -4 | 7 | 63* | 105* | 68*
COc1ccc2c(c1)CCC1(C)CC(=O)C=C21 (stereo not given) | . | . | . | . | 37* | 39* | 46* | 45*
O=C(N/N=C/c1cc(Cl)cc([N+](=O)[O-])c1O)c1ccc2c(c1)OCO2 | 1 | 4 | . | -1 | 17 | -5 | . | .
Cc1ccc(-c2cn3c(n2)CCCC3)cc1 | -1 | -3 | -11 | 44 | -5 | 38* | + | 159*
CC12CCC(=O)N1C(C(=O)Nc1cc(C(F)(F)F)ccc1N1CCOCC1)CS2 (stereo not given) | -4 | 2 | -4 | -2 | -12 | 0 | . | .
COc1c(F)cc2[nH]c3c(c2c1F)CCNC3=O | -4 | 4 | -4 | -7 | -1 | 38* | + | 176*
O=C(Nc1cc(=O)[nH]c(=O)[nH]1)c1cccc([N+](=O)[O-])c1 | . | . | -9 | . | . | . | . | .
O=C(COc1ccc2c3c(c(=O)oc2c1)CCCC3)NCCCn1ccnc1 | -3 | 0 | 9 | 6 | 6 | 29* | + | 194*
Cc1ccc2c(c1)c1c3n2CCNC3CCC1 (stereo not given) | -3 | -3 | 9 | -5 | -1 | 81*! | 44* | 37*
O=C(CCCCCN1C(=O)c2cccc3cccc(c23)C1=O)NCCCO | -1 | 1 | -11 | -1 | 18 | 33* | 97* | 73*
c1ccc2c(c1)[nH]c1c(N3CCOCC3)ncnc12 | 3 | 0 | 0 | -3 | 20 | 13 | . | .
CCn1c2ccccc2c2cc(/C(C)=N/O)ccc21 | -3 | -1 | . | 5 | 2 | 4 | . | .
Cc1cccc(Cn2cnc3c(cnn3CCNC(=O)COc3ccccc3F)c2=O)c1 | . | . | -6 | . | . | . | . | .
O=C(Nc1nc(-c2ccccn2)cs1)c1ccno1 | . | . | 125* | . | . | . | . | .
O=C(Nc1cccc(Br)c1)c1cnn2c1OCCC2 | . | . | -12 | . | . | . | . | .
CCOc1ccc(/C=C/C(=O)Nc2ccc(N3CCCCC3)cc2)cc1 | . | . | 13 | . | . | . | . | .
